# Bioassay records deposited in PubChem by National Center for Advancing Translational Sciences (NCATS).
# ALOX12 inh – ALOX12 (human) lipoxygenase inhibition; purified 12hLO, xylenol orange hydroperoxide absorbance; Potency, µM (doses to about 108 µM), most hits filed as inhibitors; 1.1% of 580,000 active; AID 1671190
#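 Purified human 12hLO (150 nM final) in 25 mM Hepes, 0.01% Triton X-100, pH 7.0 was preincubated 15 min at room temperature with compound. Then 40 uM arachidonic acid was added, 30 min. Hydroperoxide was read by Fe-XO absorbance ratio 573/405 nm.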
# PLK1 PBD inh – PLK1 (human) polo-box domain binding inhibition; P53350; Plk1 PBD binding of FITC phosphopeptide, fluorescence polarization; Potency, µM, usual class: inhibitors; 2.8% of 360,000 active; AID 720504; also: series mostly up to about 57 µM; nearly all actives have a fitted effect of over 65% in size
# Target sequence (P53350 whole entry, looked up, the tested form may be a part): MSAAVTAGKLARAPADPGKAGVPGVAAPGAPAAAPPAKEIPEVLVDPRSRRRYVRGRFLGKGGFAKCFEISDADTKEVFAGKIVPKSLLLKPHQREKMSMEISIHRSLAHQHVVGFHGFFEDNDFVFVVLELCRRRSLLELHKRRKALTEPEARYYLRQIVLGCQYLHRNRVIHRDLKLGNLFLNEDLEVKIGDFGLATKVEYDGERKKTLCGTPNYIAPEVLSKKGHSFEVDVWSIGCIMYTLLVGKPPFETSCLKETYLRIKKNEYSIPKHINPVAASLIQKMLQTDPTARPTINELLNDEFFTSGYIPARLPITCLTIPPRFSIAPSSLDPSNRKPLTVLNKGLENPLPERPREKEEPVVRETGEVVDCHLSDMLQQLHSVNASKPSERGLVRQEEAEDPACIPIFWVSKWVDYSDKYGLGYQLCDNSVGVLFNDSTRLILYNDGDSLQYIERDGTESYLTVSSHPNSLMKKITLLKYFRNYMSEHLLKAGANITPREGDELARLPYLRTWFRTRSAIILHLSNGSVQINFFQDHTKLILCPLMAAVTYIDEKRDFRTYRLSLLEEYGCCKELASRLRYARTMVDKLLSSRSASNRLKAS
# KAT2A inh – GCN5L2 (KAT2A) acetyltransferase inhibition. Q92830. GCN5L2 HAT assay, ThioGlo1 CoA-SH fluorescence. Potency, µM (highest dose often 58.9 µM), most hits filed as inhibitors. 0.21% of 390,000 active
#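 Compounds, pin-transferred from DMSO stocks, meet 20nM GCN5L2 for 15 min before the reaction begins with H3(1-25) peptide (75uM) and acetyl-CoA (70uM). Thiol-reactive ThioGlo1 reports CoA release over 20 min at room temperature.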
# VDR inh – vitamin D3 receptor (human) inhibition; 0.93% of 400,000 active; AID 504847; Potency, µM, most hits filed as inhibitors; VDR-SRC2-3 peptide fluorescence polarization, 2 h; P11473
#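 Fluorescence polarization assay of small-molecule disruption of VDR binding to coregulator peptide SRC2-3. Compounds and controls pin-transferred, then read after 2 h incubation at ambient room temperature.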
# Numbers stand for hits; - = inactive; ? = inconclusive; . = not tested or not shown; ! = not active in a repeat. Most compounds without a hit are left out; they make up all but 3% or so of the library. Calls follow the shape of the dose curve; as a rule, active = well fitted curve in the direction sought with a large enough effect; inconclusive = small, poorly fitted or top-dose-only effect, or another doubt; inactive = no such curve, though single readings can be large; an effect the other way counts as inactive or inconclusive.
SMILES,ALOX12 inh,PLK1 PBD inh,KAT2A inh,VDR inh
CC(=O)Nc1ccc(/C(C)=N/NC(N)=S)cc1,28.2µM,.,.,.
Cc1ccc(NC2(c3nnnn3-c3ccccc3C)CCCCC2)c(C)c1,-,.,.,.
CC(C)(C)NC(=S)NC(=O)C12CC3CCC(CC(C3)C1)C2,22µM,-,-,-
CC(OC(=O)c1nn(C)c(=O)c2ccccc12)C(=O)Nc1ccc(S(=O)(=O)N2CCCCC2)cc1 (stereo unspecified),-,.,.,.
COc1ccccc1NC(=S)N(CCCN1CCOCC1)Cc1cn(C)c2ccccc12,-,?,-,-
Nc1ccc(C(c2ccc(N)cc2)c2ccc(O)cc2)cc1,-,.,.,.
CCOc1ccc(N(CC(=O)O)S(=O)(=O)c2cccnc2)cc1,-,-,-,-
O=[N+]([O-])c1cccc(-c2nc(-c3ccncc3)no2)c1,-,-,-,-
COc1ccc(CNC(=O)C[C@@H]2C[C@@H](C(C)C)[C@H](CNC(=O)c3cccnc3)C=C2C)cc1,-,.,.,.
COc1cccc(C2=Cc3ccc(F)cc3C(CC(C)=O)N2c2ccc(C#CC3(O)CCCCC3)cc2)c1 (stereo unspecified),16µM,-,.,.
N#CC(C(=O)CCOCc1ccccc1)c1ccc2ccccc2n1 (stereo unspecified),-,.,.,.
O=C(COC(=O)/C=C/c1ccc(OC(F)F)cc1)NCCN1C(=O)CSC1=O,-,?,-,-
C=CCN(Cc1ccccc1OCC)C(=O)c1ccc(N(C)S(C)(=O)=O)cc1,-,.,.,.
Cc1cc(C)c(S(=O)(=O)Nc2cnc3ccccc3c2)c(C)c1,15.8µM!,-,-,-
Cn1c(=O)c2c(-c3ccccc3)n3c(c2n(C)c1=O)C(c1ccc(C#N)cc1)Nc1ccccc1-3 (stereo unspecified),-,.,.,.
CCC(C)c1cc([N+](=O)[O-])cc([N+](=O)[O-])c1OC(=O)OC(C)C (stereo unspecified),.,.,-,11µM
O=C(Nc1ccc(C(=O)O)cc1)/C(=C\c1ccc2c(c1)OCO2)NC(=O)c1ccc(Br)o1,-,27µM,-,-
CN(C(=O)COC(=O)CSc1ccc([N+](=O)[O-])cc1)c1ccccc1,?,13.4µM,-,89.1µM
CCOC(=O)c1csc(NC(=O)CSc2nnnn2-c2ccc(OC)cc2)n1,-,-,-,-
Cn1c(N)c(-c2csc(NC3CC3)n2)c(=O)n(C)c1=O,7.9µM,.,.,.
CC(=O)Nc1sc(C)c(C)c1C(=O)OC(C)C,-,27µM,-,-
CCc1nc(NCCN2CCOCC2)c2oc3ccccc3c2n1,14.1µM,-,-,-
CC(C(=O)NC1CCN(Cc2ccccc2)CC1)N1Cc2ccccc2C1=O (stereo unspecified),-,.,.,.
COc1ccccc1Nc1nc(N)nc(CSc2ncccn2)n1,?,27µM,-,-
CC(=O)NCCNC(=O)CN1CCCC(c2nc3ccccc3o2)C1 (stereo unspecified),-,.,.,.
SMILES,ALOX12 inh,PLK1 PBD inh,KAT2A inh,VDR inh
COC(=O)CNC(=O)N1CCCCC1c1nc(CCOc2cccc(C)c2)no1 (stereo unspecified),-,.,.,.
CN(CC(=O)Nc1cccc(F)c1)C(=O)CCc1ncc(-c2ccccc2)o1,-,.,.,.
CCC(CC)C(=O)Nc1cc(C)ccc1C,-,.,.,.
O=C(/C=C/c1ccc(-c2ccccc2[N+](=O)[O-])o1)c1ccccc1,-,-,-,-
O=C(O)c1cc2ccccc2c(Cc2cc3ccccc3c(C(=O)O)c2O)c1O (tested in a mixture with another compound),.,.,-,14µM
CCOC(=O)CNc1nc(-c2ccccc2)c2cc(C)ccc2n1,-,.,.,.
Cc1ccc(N(CC(=O)N2CCN(c3ccccc3)CC2)S(=O)(=O)c2c(C)noc2C)cc1,-,.,-,-
Cc1ccc(C)c(N2CCN(C(=O)c3ccc4nc(-c5ccco5)c(-c5ccco5)nc4c3)CC2)c1,?,5.97µM,-,-
COc1cc2ccnc(Cc3cccc(OC)c3OC)c2cc1OC,-,27µM,?,-
CCOc1ccccc1NC(=O)CSc1nc2nc(-c3cccs3)cc(C(F)(F)F)c2c(=O)[nH]1,?,21µM,-,-
CCc1nc2ccc(C(=O)NC3CCC(C)CC3)cc2nc1CC (stereo unspecified),-,29.9µM,-,-
C/C(=N\Nc1ccc(C)c(Cl)c1)c1cccnc1,4.47µM,-,-,-
COc1ccc2c(c1)CCc1cn[nH]c1-2,.,27µM,-,?
CC(=O)NC(c1cccs1)c1cc([N+](=O)[O-])c2cccnc2c1O (stereo unspecified),?,-,-,-
COc1ccc(Br)c(C(=O)OC(C)C(=O)Nc2c(C)n(C)n(-c3ccccc3)c2=O)c1 (stereo unspecified),-,.,.,.
Cc1ccc([C@@H]2CC=C(C(=O)O)[C@H](c3ccc(C(C)(C)C)cc3)N2S(=O)(=O)c2ccc(C)cc2)cc1,-,27µM,?,-
O=C1NC(=O)/C(=C\c2ccc(N3CCOCC3)o2)N1,20µM,-,-,25µM
Cn1c(-c2ccc3c(c2)OCO3)cnc1NCc1cccc(O)c1,11µM,-,-,-
COCc1cc(C)n(CC(=O)Nc2cc(C)c(C)cc2Br)c(=O)c1C#N,-,.,.,.
Cc1oc2ccc(OS(C)(=O)=O)cc2c1C(=O)OC(C)C,-,18.9µM,-,?
CC(=O)Nc1n[nH]c(=S)s1,-,-,.,50µM
O=C(O)c1cccc2c1-c1ccccc1/C2=N\Nc1ccccc1,-,38µM,-,-
c1coc(-c2cc3nc(NCc4ccc5c(c4)OCO5)ccn3n2)c1,32µM,-,.,.
COc1ccccc1/C=C1\SC(=S)N(NS(=O)(=O)c2ccc(C)cc2)C1=O,35µM,27µM,-,-
O=C1C=CC(=C(c2ccc(O)cc2)c2ccc(O)cc2)C=C1,?,-,-,50µM
SMILES,ALOX12 inh,PLK1 PBD inh,KAT2A inh,VDR inh
COC(=O)c1c(NC(=O)c2ccccc2N(C)S(=O)(=O)c2ccccc2)sc2c1CCCC2,-,-,-,-
COc1cccc(-c2cccc(COc3cnc4c(ccn4CC(=O)O)c3)c2)c1F,50µM,.,.,.
COc1ccc(-c2nnn(CC(=O)N(CC(=O)NC3CCCC3)c3ccccc3)n2)cc1OC,-,3.8µM,-,79µM
COCC1CN(S(=O)(=O)c2ccc(F)c(C)c2)CC12CCNCC2 (stereo unspecified),-,.,.,.
CC[C@H](C)/C=C/C1=CC2=C(Cl)C(=O)[C@@]3(C)OC(=O)C(C(=O)[C@H](C)[C@@H](C)O)=C3C2=CO1,.,6µM,.,?
Cc1sc(NC(=O)CSc2nc(O)cc(=O)[nH]2)nc1-c1ccccc1,-,-,-,-
CC(C)(C)c1cc(/C=C/C(=O)O)cc(C(C)(C)C)c1O,8.9µM,.,.,.
c1csc(Cc2nn3c(-c4n[nH]c5c4CCC5)nnc3s2)c1,-,2.7µM,?,-
O=C(NC(=S)N1CCN(C/C=C/c2ccccc2)CC1)c1ccco1,-,-,-,-
Cc1nnc2ccc(SCC(=O)Nc3ccc(Cl)cc3Cl)nn12,-,.,.,.
COc1ccc(-c2cnnc(N/N=C/c3ccc(C)o3)n2)cc1,-,5.97µM,-,44.7µM
CSc1ccccc1C(=O)C1CCCN(C(=O)CCc2cccnc2)C1 (stereo unspecified),-,-,-,-
O=C1NC(=S)S/C1=C\c1ccc2ccccc2c1,-,29.9µM,-,-
O=C(CCN1C(=O)C2C3C=CC(C3)C2C1=O)NCCc1ccccc1 (stereo unspecified),-,24µM,-,-
COc1cc(NC(=O)COC(=O)CCCC2=NS(=O)(=O)c3ccccc3N2)cc(OC)c1,-,21µM,-,-
O=C(CSc1ccc2nnc(-c3cccc(F)c3)n2n1)NCC1CCCO1 (stereo unspecified),3.5µM,?,-,-
CCCC(=O)NC(c1cccs1)c1cc([N+](=O)[O-])c2cccnc2c1O (stereo unspecified),18µM,-,-,-
